# Reference: PubChem BioAssay
# A number with no mark means an inactive call. For some assays here: Measured potencies and affinities stand elsewhere. The source made the active and inactive calls. Unless noted, the rule behind the calls is not given here.
# Key:
# [1] = antimalarial activity against Dd2 strain (AID 2302;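 active = growth inhibition above 50% at the single 2 µM test dose, taken to imply half-maximal potency below 2 µM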;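 note: 0% = DMSO untreated growth and 100% = chloroquine plus artemisinin killed control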); settings: P. falciparum Dd2 in RBCs, LDH growth readout, 72 h; at 2 µM; active compounds read high
# [2] = HepG2 cytotoxicity, primary screen, cytotoxicity control for P. falciparum antimalarial project, cell-based, ATP luminescence (AID 2303;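 active = inhibition above 50%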;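 note: 0% = DMSO wells and 100% = digitonin-killed cells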); settings: HepG2 viability, 24-48 h, at 10 µM, active compounds read high
# [3] = biological target: L-lactate dehydrogenase (Plasmodium falciparum (isolate CDC / Honduras)) (UniProt Q27743); assay: PfLDH activity inhibition – cell lysate, 3D7 strain, counter-screen for P. falciparum growth inhibition project (AID 2304);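 note: 0% = vehicle and 100% = reference inhibitor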; settings: P. falciparum 3D7 crude extract, LDH APAD/NBT absorbance; at 2 µM; active compounds read high
# [4] = inhibition of 3D7 malaria parasite growth – strain 3D7 (AID 2306);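 note: 0% = DMSO wells and 100% = chloroquine plus artemisinin control wells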; settings: P. falciparum 3D7 erythrocytic growth, LDH absorbance, 72 h; at 2 µM; active compounds read high
# [5] = biological target: Calcium-dependent protein kinase 1 (Plasmodium falciparum (isolate 3D7)) (UniProt P62344); assay: PfCDPK1 kinase inhibitors, biochemical, TCAMS library (AID 1159585; cut-off not given, nearly all actives have IC50 up to about 0.98 µM;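 note: inhibitors leave more ATP so luminescence rises with inhibition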); settings: recombinant PfCDPK1, Kinase-Glo ATP depletion luminescence
# [6] = biological target: Plasmodium falciparum protein kinase 6 (PK6, PF3D7_1337100) (UniProt Q8IDW1); assay: PfPK6 kinase inhibitors, biochemical, TCAMS library (AID 1159586); settings: recombinant PfPK6, Kinase-Glo ATP depletion luminescence
# [7] = biological target: Protein kinase 7 (PK7), Plasmodium falciparum 3D7 (PF3D7_0213400) (UniProt Q7YTF7); assay: inhibition of Plasmodium PK7 catalytic activity – biochemical, TCAMS antimalarial set, Kinase-Glo luminescence (AID 1159587); settings: recombinant PfPK7, Kinase-Glo ATP depletion luminescence
# [8] = biological target: Calcium-dependent protein kinase 4 (Plasmodium falciparum (isolate 3D7)) (UniProt Q8IBS5); assay: PfCDPK4 kinase inhibitors, biochemical, TCAMS library (AID 1159588; cut-off not given, nearly all actives have IC50 up to about 0.91 µM); settings: recombinant PfCDPK4, Kinase-Glo ATP depletion luminescence
# Sequence of Calcium-dependent protein kinase 4 (Plasmodium falciparum (isolate 3D7)) (Q8IBS5 whole entry, looked up): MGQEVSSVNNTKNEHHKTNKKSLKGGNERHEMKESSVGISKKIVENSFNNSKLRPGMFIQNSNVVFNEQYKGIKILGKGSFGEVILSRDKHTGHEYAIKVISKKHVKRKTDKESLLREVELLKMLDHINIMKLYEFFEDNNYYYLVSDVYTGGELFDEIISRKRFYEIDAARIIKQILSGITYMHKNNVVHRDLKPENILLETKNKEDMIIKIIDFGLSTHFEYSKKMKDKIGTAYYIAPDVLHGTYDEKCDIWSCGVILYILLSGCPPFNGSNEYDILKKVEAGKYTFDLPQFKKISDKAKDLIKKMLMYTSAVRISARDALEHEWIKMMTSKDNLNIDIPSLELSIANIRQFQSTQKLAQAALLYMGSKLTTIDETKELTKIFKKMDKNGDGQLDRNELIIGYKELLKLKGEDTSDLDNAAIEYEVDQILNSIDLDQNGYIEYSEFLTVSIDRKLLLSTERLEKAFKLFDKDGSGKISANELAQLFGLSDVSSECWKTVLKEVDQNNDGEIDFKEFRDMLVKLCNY
# Sequence of L-lactate dehydrogenase (Plasmodium falciparum (isolate CDC / Honduras)) (Q27743 whole entry, looked up): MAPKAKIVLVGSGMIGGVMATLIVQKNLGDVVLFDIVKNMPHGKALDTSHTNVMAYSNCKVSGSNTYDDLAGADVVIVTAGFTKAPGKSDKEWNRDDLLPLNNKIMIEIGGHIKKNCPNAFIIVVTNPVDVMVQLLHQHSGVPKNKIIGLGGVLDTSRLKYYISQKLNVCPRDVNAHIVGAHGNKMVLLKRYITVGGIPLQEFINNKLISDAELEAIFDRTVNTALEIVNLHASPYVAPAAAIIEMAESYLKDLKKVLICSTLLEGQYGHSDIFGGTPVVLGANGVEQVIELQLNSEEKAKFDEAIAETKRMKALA
# Sequence of Protein kinase 7 (PK7), Plasmodium falciparum 3D7 (PF3D7_0213400) (Q7YTF7 1-343): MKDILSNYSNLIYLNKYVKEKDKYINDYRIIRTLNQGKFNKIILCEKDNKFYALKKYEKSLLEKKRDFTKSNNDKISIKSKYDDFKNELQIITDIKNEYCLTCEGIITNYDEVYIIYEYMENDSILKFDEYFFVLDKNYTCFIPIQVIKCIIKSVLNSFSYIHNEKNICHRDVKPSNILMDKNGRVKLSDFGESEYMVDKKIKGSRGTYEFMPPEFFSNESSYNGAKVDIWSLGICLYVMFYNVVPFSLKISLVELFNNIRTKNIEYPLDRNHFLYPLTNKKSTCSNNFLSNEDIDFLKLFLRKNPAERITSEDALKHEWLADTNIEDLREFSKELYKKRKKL
# Sequence of Calcium-dependent protein kinase 1 (Plasmodium falciparum (isolate 3D7)) (P62344 whole entry, looked up): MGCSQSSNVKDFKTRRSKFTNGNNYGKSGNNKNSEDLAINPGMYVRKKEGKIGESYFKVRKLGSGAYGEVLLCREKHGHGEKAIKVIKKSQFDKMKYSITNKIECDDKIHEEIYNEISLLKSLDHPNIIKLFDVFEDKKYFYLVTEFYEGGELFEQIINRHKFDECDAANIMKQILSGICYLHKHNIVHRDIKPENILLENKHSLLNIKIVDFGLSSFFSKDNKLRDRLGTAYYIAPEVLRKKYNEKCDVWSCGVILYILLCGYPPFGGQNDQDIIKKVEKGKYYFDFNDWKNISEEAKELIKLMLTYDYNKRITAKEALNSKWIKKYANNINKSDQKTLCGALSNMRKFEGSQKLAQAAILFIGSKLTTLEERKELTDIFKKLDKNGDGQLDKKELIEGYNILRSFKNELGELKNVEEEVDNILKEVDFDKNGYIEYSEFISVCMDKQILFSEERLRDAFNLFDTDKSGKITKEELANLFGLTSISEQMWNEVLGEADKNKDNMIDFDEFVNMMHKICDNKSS
# Sequence of Plasmodium falciparum protein kinase 6 (PK6, PF3D7_1337100) (Q8IDW1 1-305): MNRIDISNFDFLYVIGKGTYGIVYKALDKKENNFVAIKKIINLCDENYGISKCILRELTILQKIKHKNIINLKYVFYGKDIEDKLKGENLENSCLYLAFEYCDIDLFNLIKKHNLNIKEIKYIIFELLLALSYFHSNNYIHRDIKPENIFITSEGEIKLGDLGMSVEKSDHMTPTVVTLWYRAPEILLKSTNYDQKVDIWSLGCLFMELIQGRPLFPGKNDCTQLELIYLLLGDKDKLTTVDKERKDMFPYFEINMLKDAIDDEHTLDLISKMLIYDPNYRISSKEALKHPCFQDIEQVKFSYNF
SMILES,growth inhibition [1],inhibition [2],inhibition [3],growth inhibition [4],outcome [5],outcome [6],outcome [7],outcome [8]
CCCCCCOc1ccc(C(N)=NCc2ccccc2)c2c1CCCC2,35%,62% (active),-3%,96% (active),inactive,inactive,inactive,inactive
Cc1cccc2[nH]c(-c3ccc(-c4cccc(NC(=O)COc5ccccc5C(N)=O)c4)s3)nc12,19%,80% (active),-6%,99% (active),inactive,inactive,inactive,inactive
CS(=O)(=O)NCCCNCc1ccc(-c2ccc(-c3nc4ccc(F)cc4[nH]3)s2)cc1,30%,23%,1%,95% (active),inactive,inactive,inactive,inactive
N#Cc1ccc(/C=C/C(=O)NCCCCCN2CCCN(C(=O)Nc3ccc(Cl)c(C(F)(F)F)c3)CC2)cc1,13%,28%,0%,98% (active),inactive,inactive,inactive,inactive
O=C(NC1CCN(c2ccnc3cc(Cl)ccc23)C1)c1ccc(F)cc1 (stereo unspecified),97% (active),26%,4%,94% (active),inactive,inactive,inactive,inactive
COCCCNC(=O)[C@H]1CNCCN1C(=O)c1ccccc1,95% (active),53% (active),-2%,97% (active),inactive,inactive,inactive,inactive
CCCCc1ccc(CCNCCCCCCNCCc2ccc(O)c(O)c2)cc1,-1%,45%,5%,100% (active),inactive,inactive,inactive,inactive
O=C(Nc1cccc(-c2csc(-c3nc4ccccc4[nH]3)c2)c1)c1ccncc1,61% (active),64% (active),-1%,101% (active),inactive,inactive,inactive,inactive
O=C(/C=C/c1ccc(Cl)c(Cl)c1)NCCCCCN1CCC(NC(=O)c2ccc(F)cc2)CC1,13%,14%,-1%,102% (active),inactive,inactive,inactive,inactive
Cn1cncc1C(=O)Nc1cccc(-c2ccc(-c3nc4ccccc4[nH]3)cc2)c1,11%,-5%,1%,99% (active),inactive,inactive,inactive,inactive
CO/C(=C\C=C\c1cc2cc(Cl)c(Cl)cc2[nH]1)C(=O)NCCCN1CCCC[C@H]1C,91% (active),41%,3%,100% (active),inactive,inactive,inactive,inactive
O=C(Nc1cccc2ccccc12)N1CCc2cc3nccc(N4CCN5CCC[C@H]5C4)c3cc21,86% (active),11%,0%,99% (active),inactive,inactive,inactive,inactive
Nc1n[nH]c(-c2ccccc2Nc2ccnc3cc(-c4nccs4)ccc23)n1,94% (active),98% (active),-2%,100% (active),inactive,inactive,inactive,inactive
COc1ccc(NC(=O)CCNc2cc(C)nc(NCc3cccc(C)c3)n2)cc1,25%,14%,1%,100% (active),inactive,inactive,inactive,inactive
COc1ccc(F)cc1-c1ccc(C(=O)N2CCCN(c3ccc(C#N)cn3)CC2)cc1,100% (active),9%,-2%,99% (active),inactive,inactive,inactive,inactive
CCCC(CNCc1cccc(OC(F)(F)C(F)F)c1)CNc1cc(=O)c2ccccc2[nH]1 (stereo unspecified),94% (active),-1%,1%,101% (active),inactive,inactive,inactive,inactive
Cc1cc(CN2CCC(Nc3ncc(-c4ccsc4)c4nc(C(F)(F)F)ccc34)CC2)no1,67% (active),8%,-3%,81% (active),inactive,inactive,inactive,inactive
COc1cccc(CNC[C@@H](O)[C@H](Cc2ccccc2)NC(=O)c2cc(C3CCCC3)cc(N3CCCCS3(=O)=O)c2)c1,83% (active),7%,4%,96% (active),inactive,inactive,inactive,inactive
O=C(Nc1ccc(-c2nc3ccccc3[nH]2)cc1)C1CCN(Cc2cccc(F)c2F)CC1,51% (active),23%,2%,97% (active),inactive,inactive,inactive,inactive

SMILES,growth inhibition [1],inhibition [2],inhibition [3],growth inhibition [4],outcome [5],outcome [6],outcome [7],outcome [8]
COc1cc2nc(NCCc3ccccc3)nc(NC(C)c3ccccc3)c2cc1OC (stereo unspecified),100% (active),9%,1%,99% (active),inactive,inactive,inactive,inactive
Cc1ccccc1CN1CCCN(Cc2ccc(C(=O)Nc3ccc(Cl)cc3)cc2)CC1,15%,48%,3%,93% (active),inactive,inactive,inactive,inactive
Cc1ccc(Cn2nc(N3CCNCC3)ccc2=O)cc1NC(=O)Nc1ccc(-c2ccccc2)cc1,20%,46%,-1%,94% (active),inactive,inactive,inactive,inactive
CC(=O)c1c(Nc2c(C)cc(C)cc2C)oc(C)cc1=O,83% (active),7%,7%,95% (active),inactive,inactive,inactive,inactive
O=C(c1cccs1)N(Cc1cccc(-c2ccc(CNCCc3ccccc3)cc2)c1)C1CCN(Cc2ccccc2)CC1,76% (active),3%,-3%,95% (active),inactive,inactive,inactive,inactive
Cc1[nH]c2ccc(O)cc2c1C1CCN(CCCCCNC(=O)/C=C/c2ccc(Cl)c(Cl)c2)CC1,1%,33%,2%,101% (active),inactive,inactive,inactive,inactive
O=C(Nc1cccc(CCNCc2ccccc2)c1)Nc1cccc2ccccc12,8%,13%,1%,102% (active),inactive,inactive,inactive,inactive
CCN(CC)CCN(Cc1ccc(-c2ccc(C(F)(F)F)cc2)cc1)C(=O)Cn1c(SCc2ccc(F)c(F)c2F)nc(=O)c2c1CCC2,96% (active),100% (active),-4%,91% (active),inactive,inactive,inactive,inactive
Cc1[nH]c(C)c(-c2ccc(-c3ccccc3C(F)(F)F)nc2)c(=O)c1Br,96% (active),-3%,-3%,97% (active),inactive,inactive,inactive,inactive
CCCNC(=O)c1cncc(-c2ccc(CNCCCc3ccccc3)cc2)c1,29%,-13%,0%,101% (active),inactive,inactive,inactive,inactive
Cn1cnc(-c2ccc3c(c2)CCN(CCC2CCC(NC(=O)/C=C/c4ccc(F)cc4)CC2)CC3)c1 (stereo unspecified),18%,26%,4%,90% (active),inactive,inactive,inactive,inactive
Brc1ccc(C=NNc2nc3ccccc3[nH]2)cc1,90% (active),-3%,0%,102% (active),inactive,inactive,inactive,inactive
CCC(=O)c1c(C)n(-c2ncnc3c2nc(C)n3-c2ccc(C)cc2C)c2ccccc12,78% (active),-16%,-2%,96% (active),inactive,inactive,inactive,inactive
Cc1ccc(-c2nc(N3CCN(C(=O)c4ccco4)CC3)c3ccc(Cl)cc3n2)cc1,78% (active),17%,3%,90% (active),inactive,inactive,inactive,inactive
Cc1noc(C)c1-c1ccc2c(Nc3nccc4ccccc34)c(C(N)=O)cnc2c1,99% (active),100% (active),1%,100% (active),inactive,inactive,inactive,inactive
CC(C)N1CCN(C(CN2CCN(CCCOc3cccc4ccccc34)CC2)c2ccc(F)cc2)CC1 (stereo unspecified),75% (active),54% (active),4%,101% (active),inactive,inactive,inactive,inactive
O=C(NCCN1CCCC1)c1ccc(-c2ccc(-c3nc4ccccc4[nH]3)s2)cc1,3%,22%,-2%,92% (active),inactive,inactive,inactive,inactive
O=S(=O)(Nc1cccc(CCN2CCC(N3CCCCC3)CC2)c1)c1ccc(Oc2ccccc2)nc1,-4%,8%,-2%,99% (active),inactive,inactive,inactive,inactive
